# Assay results: PubChem BioAssay (EPA / NIEHS)
# Where “and” joins values, the source holds several entries; their conditions need not be identical. Equal values may be shown once. Records with an inconclusive call do not appear. The source holds several records for some structures; these can differ, active in one and inactive in another. Calls of active or inactive are those of the source. The calls were made as follows: active = hit-call score of the fitted dose curve at least 0.9, where 1 is the maximum; inconclusive = response in the unintended direction; inactive = score below 0.9.
# Test: ACEA_ER_80hr: ACEA Biosciences xCELLigence Real-Time Cell Analysis on Estrogen Receptor Agonism for Proliferation (AID 2282667)
# Conditions: T47D proliferation, impedance (xCELLigence), 80 h
# Experimental: ACEA_ER is a cell-based, single-readout assay that uses T47D, a human breast cell line, with measurements taken at 80 hours after chemical dosing in a 96-well plate, although TO2 (mc0.srcf) used a 384-well plate. Differences in plate size can be ignored given data normalization.ACEA_ER_80hr is one of two assay component(s) measured or calculated from the ACEA_ER assay. It is designed to make measurements of real-time cell-growth kinetics, a form of growth reporter, as detected with electrical impedance signals by Real-Time Cell Electrode Sensor (RT-CES) technology.Data from the assay component ACEA_ER_80hr was analyzed into 1 assay endpoint. This assay endpoint, ACEA_ER_80hr_Positive, was analyzed in the positive analysis fitting direction relative to DMSO as the negative control and baseline of activity. Using a type of growth reporter, measures of the cells for gain-of-signal activity can be used to understand the signaling at the pathway-level as they relate to the gene ESR1. Furthermore, this assay endpoint can be referred to as a primary readout, because this assay has produced multiple assay endpoints where this one serves a signaling function. To generalize the intended target to other relatable targets, this assay endpoint is annotated to the nuclear receptor intended target family, where the subfamily is steroidal.
# The xCELLigence system Multi-E-Plate stations were used to measure the time-dependent response to chemicals. Each compound was tested in an eight-point, 1:4 serial dilution series starting at a maximum final concentration of 100 uM. A maximum starting concentration of 0.5% DMSO was present in the 100 uM chemical samples and was diluted along with the test article dilution series. The screen was performed in biological duplicate using two separate, 96-well, E-Plates 96 for each dilution series (n = 2). Positive controls (MG132 and E2) and a negative control (assay media) were tested in quadruplicate on each testing plate. […] Reference compounds were tested with 8 concentrations with 1:5 serial dilutions. All screening was carried out by ACEA Biosciences, Inc. (San Diego, CA). T-47D cells purchased from ATCC were maintained in RPMI1640 media supplemented with 10% characterized fetal bovine serum (FBS). […] Cells were then detached and seeded in E-Plates 96 in assay medium. After overnight monitoring of growth once every hour, compounds were added to […] cells and remained in the medium until the end of the experiment. Cellular responses were then recorded once every 5 min for the first 5 h, and once every hour for an additional 100 h.
Structure (SMILES),outcome,AC50
CC(O)CO (stereo not given),inactive,
CCCCCCC(=O)O,inactive,
O=C1OC2(c3ccccc31)c1cc(Br)c(O)c(Br)c1Oc1c2cc(Br)c(O)c1Br,inactive,20.5 µM (active)
Cc1cc(CCN2CCN(c3nsc4ccccc34)CC2)cc2c1NC(=O)CC2(C)C,inactive,
CCCOC(=O)c1ccc(O)cc1,,2.7 µM (active)
C[C@@H]1C[C@H]2[C@@H]3CCC4=CC(=O)C=C[C@]4(C)[C@@]3(F)[C@@H](O)C[C@]2(C)[C@@]1(O)C(=O)COP(=O)(O)O,inactive,0.685 µM (active)
CC1=C(/C=C/C(C)=C/C=C/C(C)=C/C(=O)O)C(C)(C)CCC1,,0.00133 µM (active)
ClC1=C(Cl)C(Cl)(Cl)C(Cl)=C1Cl,inactive,
CCCCCCCCCCCCCCCS(=O)(=O)Oc1ccccc1,inactive,
c1ccc2cc3c(ccc4ccccc43)cc2c1,inactive,11.7 µM (active) and 2.92 µM (active)
OC1CCC(C2CCCCC2)CC1 (stereo not given),inactive,
CCCCCCCCC(=O)O,inactive,
O=C(O)c1ccccc1C(c1ccc(O)cc1)c1ccc(O)cc1,inactive,
CN(C)C=O,inactive,
N#C[C@@H]1CC(F)(F)CN1C(=O)CNC1CC2CCC(C1)N2c1ncccn1 (stereo not given in full),,4 µM (active)
CCCCCCCCCCCCc1ccccc1S(=O)(=O)O,inactive,
CC(=O)NC1(c2cccc(F)c2)CCN(CC[C@@]2(c3ccc(Cl)c(Cl)c3)CN(c3ccccc3)C(=O)CO2)CC1,inactive,
CCCCC(CC)COC(=O)CCCCC(=O)OCc1ccccc1 (stereo not given),inactive,

Structure (SMILES),outcome,AC50
CC(O)C(=O)O (stereo not given),inactive,
CCCCOCCO,inactive,
COc1ccc([N+](=O)[O-])cc1N,inactive,
Oc1cc2ccccc2c2ccccc12,inactive,
C=C(C)C(=O)OCCC(F)(F)C(F)(F)C(F)(F)C(F)(F)C(F)(F)C(F)(F)F,inactive,
CCCCCCCCCCCCN1CCCC1=O,inactive,
OCCC(F)(F)C(F)(F)C(F)(F)C(F)(F)C(F)(F)C(F)(F)F,inactive,
O=C(O)Cc1cc(I)c(Oc2cc(I)c(O)c(I)c2)c(I)c1,inactive,
O=[N+]([O-])c1ccc(O)cc1,inactive,
FC(F)(I)C(F)(F)C(F)(F)C(F)(F)C(F)(F)C(F)(F)I,,6.86 nM (active) and 252 nM (active)
CN1CCC[C@H]1c1cccnc1,inactive,
CC(C)(C)c1cc(C(C)(C)C)c(O)c(C(C)(C)C)c1,,10.6 µM (active)
O=C(OCCOCCOC(=O)c1ccccc1)c1ccccc1,inactive,
CCCCCCCCOC(=O)CCCCCCCCC(=O)OCCCCCCCC,inactive,
CC[C@H](C)[C@@H](C(=O)O)n1sc2ccccc2c1=O,inactive,
CCC(C)(C)C1CCC(O)CC1 (stereo not given),inactive,2.38 µM (active) and 336 nM (active)
CC(C)(C)CC(C)(C)c1ccc(O)c(-n2nc3ccccc3n2)c1,inactive,
c1ccc2c(c1)Cc1ccccc1-2,inactive,
